Experimental data taken from paper PMC7862700, “An all-to-all approach to the identification of sequence-specific readers for epigenetic DNA modifications on cytosine”.

Columns and labels:
Experiment in all cases: DAPPL (digital affinity profiling via proximity ligation, sequencing); 10 mM Tris-HCl pH 7.5, 50 mM NaCl, 1 mM DTT, 4% glycerol, room temperature, 30 min; GST-TFs on glutathione beads, 16-mer random dsDNA library, 0.1% formaldehyde crosslink after washing; high values mean tight binding
Conditions in all cases: protein: recombinant; tags: N-terminal GST; dsDNA, one strand shown
ELK4 = target: T1, ELK4 (Homo sapiens, UniProt P28324-2 1-405)
T1 sequence: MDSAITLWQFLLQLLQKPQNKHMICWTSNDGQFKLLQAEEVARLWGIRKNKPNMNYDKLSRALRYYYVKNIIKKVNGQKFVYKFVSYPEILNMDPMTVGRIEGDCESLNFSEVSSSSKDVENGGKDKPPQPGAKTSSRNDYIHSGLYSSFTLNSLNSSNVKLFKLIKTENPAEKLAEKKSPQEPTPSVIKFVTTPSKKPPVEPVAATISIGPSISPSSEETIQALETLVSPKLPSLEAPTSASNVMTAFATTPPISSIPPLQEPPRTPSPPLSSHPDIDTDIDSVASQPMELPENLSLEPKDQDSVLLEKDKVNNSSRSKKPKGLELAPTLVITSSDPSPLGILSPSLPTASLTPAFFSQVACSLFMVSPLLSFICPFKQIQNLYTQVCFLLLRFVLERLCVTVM
In short: (§1)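 Sequencing on an Illumina NextSeq500 followed washing, crosslinking with 0.1% formaldehyde, proximity ligation (BsaI/T4 ligase, 1 h, 37 °C) and PCR amplification of pools that had been incubated for 30 min at room temperature with 200 nmole of a random double-stranded 16-mer DNA library in Tris/NaCl/DTT/glycerol buffer. Each pool held DNA-barcoded human transcription factors, expressed in yeast as GST fusions and captured on glutathione beads, plus a tag-only sample. Binding signal is a hexamer's read frequency for a factor divided by its frequency in the tag-only sample.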

ELF3 = target: T2, ELF3 (Homo sapiens, UniProt P78545 1-371)
T2 sequence: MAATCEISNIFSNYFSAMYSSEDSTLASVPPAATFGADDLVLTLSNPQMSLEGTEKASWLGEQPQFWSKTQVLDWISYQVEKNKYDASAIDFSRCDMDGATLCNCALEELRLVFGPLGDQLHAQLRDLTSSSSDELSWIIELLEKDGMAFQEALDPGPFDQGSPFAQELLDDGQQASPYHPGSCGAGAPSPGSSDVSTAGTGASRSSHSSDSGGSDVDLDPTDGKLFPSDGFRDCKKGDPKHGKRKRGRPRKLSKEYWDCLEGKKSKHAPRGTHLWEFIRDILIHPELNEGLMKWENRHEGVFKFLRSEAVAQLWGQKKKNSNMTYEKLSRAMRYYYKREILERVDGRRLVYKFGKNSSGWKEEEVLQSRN
In short: as §1

CRX = CRX (Homo sapiens, UniProt O43186 1-299)
In short: as §1

ETV1 = ETV1 (Homo sapiens, UniProt P50549 1-477)
In short: as §1

ERF = target: T3, ERF (Homo sapiens, UniProt P50548 1-548)
T3 sequence: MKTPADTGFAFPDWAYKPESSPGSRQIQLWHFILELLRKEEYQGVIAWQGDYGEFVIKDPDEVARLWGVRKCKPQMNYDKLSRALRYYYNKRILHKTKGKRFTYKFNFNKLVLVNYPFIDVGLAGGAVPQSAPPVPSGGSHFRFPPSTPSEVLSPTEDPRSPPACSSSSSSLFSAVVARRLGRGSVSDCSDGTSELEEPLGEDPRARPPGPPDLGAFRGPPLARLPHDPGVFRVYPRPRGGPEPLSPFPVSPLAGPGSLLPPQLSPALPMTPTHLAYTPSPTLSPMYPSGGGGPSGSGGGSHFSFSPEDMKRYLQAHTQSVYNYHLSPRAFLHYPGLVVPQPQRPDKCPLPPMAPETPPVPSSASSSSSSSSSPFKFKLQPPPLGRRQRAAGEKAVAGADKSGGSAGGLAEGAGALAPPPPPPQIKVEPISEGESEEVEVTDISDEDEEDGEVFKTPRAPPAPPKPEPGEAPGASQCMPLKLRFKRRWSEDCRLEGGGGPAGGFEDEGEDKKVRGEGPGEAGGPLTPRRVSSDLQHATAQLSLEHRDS
In short: as §1

ETV3L = target: T4, ETV3L (Homo sapiens, UniProt Q6ZN32 1-361)
T4 sequence: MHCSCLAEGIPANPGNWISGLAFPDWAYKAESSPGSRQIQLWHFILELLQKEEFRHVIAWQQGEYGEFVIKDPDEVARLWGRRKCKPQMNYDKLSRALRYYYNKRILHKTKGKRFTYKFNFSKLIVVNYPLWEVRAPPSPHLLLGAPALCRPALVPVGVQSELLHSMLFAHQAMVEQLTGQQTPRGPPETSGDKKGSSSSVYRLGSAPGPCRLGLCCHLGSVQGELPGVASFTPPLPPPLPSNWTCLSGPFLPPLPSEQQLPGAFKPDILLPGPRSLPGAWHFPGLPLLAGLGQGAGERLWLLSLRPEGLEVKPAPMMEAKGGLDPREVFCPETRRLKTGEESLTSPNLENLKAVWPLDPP
In short: as §1

ETS2 = target: T5, ETS2 (Homo sapiens, UniProt P15036 1-469)
T5 sequence: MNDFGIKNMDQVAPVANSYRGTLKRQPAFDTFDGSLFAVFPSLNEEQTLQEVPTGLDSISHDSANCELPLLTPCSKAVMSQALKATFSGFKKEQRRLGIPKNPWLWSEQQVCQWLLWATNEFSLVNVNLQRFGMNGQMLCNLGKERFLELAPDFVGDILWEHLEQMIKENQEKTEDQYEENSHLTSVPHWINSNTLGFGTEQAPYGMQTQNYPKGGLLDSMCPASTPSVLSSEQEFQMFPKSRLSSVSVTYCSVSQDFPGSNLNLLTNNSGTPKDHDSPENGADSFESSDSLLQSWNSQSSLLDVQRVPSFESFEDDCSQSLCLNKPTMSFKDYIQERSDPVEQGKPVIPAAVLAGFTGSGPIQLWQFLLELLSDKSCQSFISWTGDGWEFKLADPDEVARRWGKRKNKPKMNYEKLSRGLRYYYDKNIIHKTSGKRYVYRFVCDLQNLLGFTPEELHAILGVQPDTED
In short: as §1

ETV7 = target: T6, ETV7 (Homo sapiens, UniProt Q9Y603 1-341)
T6 sequence: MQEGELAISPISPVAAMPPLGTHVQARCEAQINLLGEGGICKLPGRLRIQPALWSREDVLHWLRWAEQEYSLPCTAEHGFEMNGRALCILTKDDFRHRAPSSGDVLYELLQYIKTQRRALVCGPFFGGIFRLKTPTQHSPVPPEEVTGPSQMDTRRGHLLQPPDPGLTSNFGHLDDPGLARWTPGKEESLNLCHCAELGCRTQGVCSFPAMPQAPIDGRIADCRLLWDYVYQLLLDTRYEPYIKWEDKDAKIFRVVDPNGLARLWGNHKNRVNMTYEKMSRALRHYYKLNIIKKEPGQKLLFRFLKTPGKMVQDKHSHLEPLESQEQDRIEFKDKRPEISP
In short: as §1

ELF5 = target: T7, ELF5 (Homo sapiens, UniProt Q9UKW6-2 1-255)
T7 sequence: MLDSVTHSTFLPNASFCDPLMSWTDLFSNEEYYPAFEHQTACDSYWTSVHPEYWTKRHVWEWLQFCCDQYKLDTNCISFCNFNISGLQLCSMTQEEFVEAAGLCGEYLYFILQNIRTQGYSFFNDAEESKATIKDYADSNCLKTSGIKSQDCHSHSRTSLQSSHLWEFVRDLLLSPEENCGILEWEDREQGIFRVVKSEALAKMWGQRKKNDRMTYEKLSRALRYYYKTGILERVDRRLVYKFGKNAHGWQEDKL
In short: as §1

ETV3 = target: T8, ETV3 (Homo sapiens, UniProt P41162-2 1-143)
T8 sequence: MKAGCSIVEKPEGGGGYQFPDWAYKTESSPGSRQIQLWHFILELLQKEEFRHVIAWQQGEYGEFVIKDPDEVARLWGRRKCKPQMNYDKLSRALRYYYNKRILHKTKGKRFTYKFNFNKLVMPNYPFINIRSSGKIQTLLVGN
In short: as §1

ETV6 = ETV6 (Homo sapiens, UniProt P41212 1-452)
In short: as §1

Chain of CRX (O43186 whole entry): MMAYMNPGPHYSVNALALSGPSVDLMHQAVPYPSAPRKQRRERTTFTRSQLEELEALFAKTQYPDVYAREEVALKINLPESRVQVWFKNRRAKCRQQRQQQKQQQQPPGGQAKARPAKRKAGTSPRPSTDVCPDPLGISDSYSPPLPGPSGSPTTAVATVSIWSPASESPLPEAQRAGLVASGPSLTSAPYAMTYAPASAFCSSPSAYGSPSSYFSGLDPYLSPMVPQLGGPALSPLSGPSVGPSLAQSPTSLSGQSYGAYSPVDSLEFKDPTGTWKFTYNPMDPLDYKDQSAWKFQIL
Chain of ETV6 (P41212 whole entry): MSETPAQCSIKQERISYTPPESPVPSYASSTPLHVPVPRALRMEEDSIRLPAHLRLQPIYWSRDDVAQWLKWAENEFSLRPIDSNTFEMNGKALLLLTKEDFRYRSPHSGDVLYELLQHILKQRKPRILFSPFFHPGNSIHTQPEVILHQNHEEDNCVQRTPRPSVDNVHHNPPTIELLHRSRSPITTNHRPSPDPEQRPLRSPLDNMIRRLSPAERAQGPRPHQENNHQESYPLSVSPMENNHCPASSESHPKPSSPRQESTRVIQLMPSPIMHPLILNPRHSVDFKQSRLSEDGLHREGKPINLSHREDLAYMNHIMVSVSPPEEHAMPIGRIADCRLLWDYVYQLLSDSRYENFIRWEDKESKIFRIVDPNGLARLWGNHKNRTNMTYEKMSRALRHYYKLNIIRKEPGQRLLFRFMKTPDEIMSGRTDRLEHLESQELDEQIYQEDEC
Chain of ETV1 (P50549 whole entry): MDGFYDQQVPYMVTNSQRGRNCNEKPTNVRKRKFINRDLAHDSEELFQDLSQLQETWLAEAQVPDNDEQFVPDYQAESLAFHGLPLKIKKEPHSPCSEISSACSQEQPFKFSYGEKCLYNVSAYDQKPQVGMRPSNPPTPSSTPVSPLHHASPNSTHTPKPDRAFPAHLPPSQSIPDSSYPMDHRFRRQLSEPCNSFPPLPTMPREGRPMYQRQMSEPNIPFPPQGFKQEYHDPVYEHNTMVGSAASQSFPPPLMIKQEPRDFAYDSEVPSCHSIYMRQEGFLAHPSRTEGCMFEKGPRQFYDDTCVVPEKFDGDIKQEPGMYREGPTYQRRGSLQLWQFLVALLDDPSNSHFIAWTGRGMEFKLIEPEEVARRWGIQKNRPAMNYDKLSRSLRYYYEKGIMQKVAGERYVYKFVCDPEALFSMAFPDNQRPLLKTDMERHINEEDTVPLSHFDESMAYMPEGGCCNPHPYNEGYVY

GCCGCT
binding signal (ELK4): 1.1 fold enrichment (6-mer frequency, TF over GST control)
binding signal (ELF3): 1.1 fold enrichment (6-mer frequency, TF over GST control)
binding signal (CRX): 1.02 fold enrichment (6-mer frequency, TF over GST control)
binding signal (ETV1): 1.15 fold enrichment (6-mer frequency, TF over GST control)
binding signal (ERF): 1.23 fold enrichment (6-mer frequency, TF over GST control)
binding signal (ETV3L): 1.01 fold enrichment (6-mer frequency, TF over GST control)
binding signal (ETS2): 1.09 fold enrichment (6-mer frequency, TF over GST control)
binding signal (ETV7): 1.05 fold enrichment (6-mer frequency, TF over GST control)
binding signal (ELF5): 1.03 fold enrichment (6-mer frequency, TF over GST control)
binding signal (ETV3): 1.03 fold enrichment (6-mer frequency, TF over GST control)
binding signal (ETV6): 1.04 fold enrichment (6-mer frequency, TF over GST control)
